The results in this text go back to PubChem BioAssay (EPA / NIEHS).

Structures are written as SMILES. Where “and” joins values, the source holds several entries; their conditions need not be identical. Equal values may be shown once. Some compounds were tested as several samples or in several runs, with calls that do not always agree. Calls of active or inactive are those of the source. How the source made its calls: active means hit-call score of the fitted dose curve at least 0.9, where 1 is the maximum; inactive means score below 0.9.

Read-out in the experiment: Monokine induced gamma interferon (MIG), CXCL9 (gene 4283)
Kind of experiment: BSK_KF3CT_MIG: BioMAP Diversity Plus: KF3CT Assay for Monokine induced gamma interferon (MIG) Biomarker Activity (AID 2284248). The following applies: primary human keratinocytes with fibroblasts. How it is done:
BSK_KF3CT is a cell-based, multiplexed-readout assay that uses keratinocytes and foreskin fibroblasts, a human skin primary cell co-culture, with measurements taken at 24 hours after chemical dosing in a 96-well plate.BSK_KF3CT_MIG is an assay component measured in the BSK_KF3CT assay. It measures MIG antibody related to regulation of gene expression using ELISA technology.Data from the assay component BSK_KF3CT_MIG was analyzed at the endpoint, BSK_KF3CT_MIG, in the positive analysis fitting direction relative to DMSO as the negative control and baseline of activity. Using a type of binding reporter, gain or loss-of-signal activity can be used to understand protein changes. To generalize the intended target to other relatable targets, this assay endpoint is annotated to the 'cytokine' intended target family, where the subfamily is 'chemotactic factor'.
The levels of cell surface (or secreted, indicated by the prefix "s") biomarker endpoints were measured by ELISA. Overt cytotoxicity to cells in confluent adherent cultures (all systems other than the BT system) was assessed by measuring total protein levels using sulforhodamine B (SRB) staining in parallel cultures at the time of biomarker measurements, indicated as SRB endpoints. For proliferation assays for adherent cell types, individual cell types are cultured at sub-confluence and relative cell numbers quantified by SRB staining at time points optimized for each system (48 h: 3C and CASM3C systems; 72 h: BT and HDF3CGF systems; 96 h: SAg system). SRB was performed by staining cells with 0.1% SRB after fixation with 10% TCA and reading wells at 560 nm.Viability and proliferation of PBMC (T cells) was quantified by Alamar Blue reduction for the SAg and BT systems. For PBMC viability (referred to as PBMC Cytotoxicity within the assay endpoint names), cells were plated (75,000/well in a 96-well plate) and then chemical samples added for 1 h before addition of activators, SEB and TSST-1 (20 ng/mL final concentration each). Cells were incubated for 90 h. Then, Alamar Blue (20 uL/well) (Invitrogen, Cat DAL1100) was added for 6 h, and the plates were read with a fluorescence microplate reader at 546/580 nm (excitation/emission). For PBMC proliferation, cells were plated and activated as above but incubated for only 16 h prior to addition of Alamar Blue. Plates were read after 6 h.
For `CCO[Si](C)(OCC)OCC`, the result was inactive. `CCCCC(CC)COCC1CO1` (stereo not given): the outcome was inactive. Regarding `Nc1ccc(N)c(Cl)c1`, the outcome was inactive and the AC50 was 12.3 µM (active). `CCOC(=O)c1ccccc1C(=C1C=C(Br)C(=O)C(Br)=C1)c1cc(Br)c(O)c(Br)c1`: the AC50 is 4.3 µM (active) and 3.96 µM (active). Take `O=C(c1ccc(O)cc1)c1ccc(O)cc1O`: the outcome was inactive.

As to `CN1C(=O)N(C)C(O)C1O` (stereo not given), the result was inactive.

As for `C=C[Si](OC(C)=O)(OC(C)=O)OC(C)=O`, the result was inactive. Take `CO[Si](OC)(OC)c1ccccc1`: the outcome was inactive. Still for that read-out and setting: under `O=C1CCCN1CCO` stands “inactive”.

The AC50 is the midpoint of the concentration-response curve, whichever way the signal moves.
